The source made the active and inactive calls. The calls were made as follows: active = hit-call score of the fitted dose curve at least 0.9, where 1 is the maximum; inactive = score below 0.9.
biological target: Transcription factor Sp1 (Homo sapiens) (UniProt P08047); experiment: ATG_Sp1_CIS: Attagene CIS-FACTORIAL HepG2 Assay for human Specificity Protein 1 (Sp1) (AID 2282961); details: HepG2 Sp1 cis-reporter transcription, actives raise or lower the signal
Summary of the method: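 Cells: HepG2, transiently transfected with cis-regulated multiplexed reporters. Exposure: 24 h. Detection: reporter transcripts amplified, fluorescently labeled, restriction-digested and sized by capillary electrophoresis. Analysis: bidirectional fit relative to DMSO.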

Transcription factor Sp1 (Homo sapiens), sequence (P08047 whole entry, looked up): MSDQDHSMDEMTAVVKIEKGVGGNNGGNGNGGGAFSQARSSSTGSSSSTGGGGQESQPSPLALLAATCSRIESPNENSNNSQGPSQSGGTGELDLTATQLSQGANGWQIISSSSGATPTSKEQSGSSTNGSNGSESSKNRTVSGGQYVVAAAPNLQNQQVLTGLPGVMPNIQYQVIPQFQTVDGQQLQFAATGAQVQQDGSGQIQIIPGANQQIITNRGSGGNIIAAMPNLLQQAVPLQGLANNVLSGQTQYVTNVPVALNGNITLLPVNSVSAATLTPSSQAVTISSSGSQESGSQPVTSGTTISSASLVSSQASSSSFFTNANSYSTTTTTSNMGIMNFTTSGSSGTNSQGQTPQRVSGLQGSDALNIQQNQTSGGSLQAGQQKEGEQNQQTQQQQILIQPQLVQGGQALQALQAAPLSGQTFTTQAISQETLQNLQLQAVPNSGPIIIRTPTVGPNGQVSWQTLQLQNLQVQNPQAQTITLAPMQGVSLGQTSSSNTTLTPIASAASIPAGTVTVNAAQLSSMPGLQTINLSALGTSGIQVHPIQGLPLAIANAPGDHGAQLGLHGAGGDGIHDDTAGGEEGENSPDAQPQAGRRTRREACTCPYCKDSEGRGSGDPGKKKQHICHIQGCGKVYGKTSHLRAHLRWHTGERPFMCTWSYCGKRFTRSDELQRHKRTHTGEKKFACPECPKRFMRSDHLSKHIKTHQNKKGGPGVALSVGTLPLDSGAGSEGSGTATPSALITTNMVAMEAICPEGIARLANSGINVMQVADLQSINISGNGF

Compound | outcome
Nc1nc(N)c2nc(CNc3ccc(C(=O)N[C@@H](CCC(=O)O)C(=O)O)cc3)cnc2n1 | inactive
COc1cc(S(=O)(=O)O)c(C)cc1N=Nc1c(O)ccc2cc(S(=O)(=O)O)ccc12 | inactive
CN1CCN(Cc2cc(-c3ccc4[nH]c(=O)oc4c3)co2)[C@@H](c2ccc(F)cc2)C1 | inactive
FC(F)(F)C(F)(F)C(F)(F)C(F)(F)C(F)(F)C(F)(F)CCI | inactive
Cc1nc(C)nc(N2C[C@@H](C)N(c3ccnc([C@@H](C)O)n3)[C@@H](C)C2)n1 | inactive
NS(=O)(=O)c1cc2c(cc1Cl)NCNS2(=O)=O | inactive
Cc1c(C(=O)O)c(O)cc2c1C(=O)c1c(O)c([C@@H]3O[C@H](CO)[C@@H](O)[C@H](O)[C@H]3O)c(O)c(O)c1C2=O | inactive
Cc1cc(NC(=O)C(=O)O)cc(C)c1Oc1ccc(O)c2c1CCC2 | inactive
O=C(O)Cc1ccccc1Nc1c(Cl)cccc1Cl | inactive
O=c1[nH]cc(F)c(=O)[nH]1 | inactive

system: not listed separately; experiment: ATG_SREBP_CIS: Attagene CIS-FACTORIAL HepG2 Assay for human Sterol Regulatory Element Binding (SREBP) (AID 2282962); details: HepG2 Attagene cis-factorial SREBP reporter, mRNA; actives raise or lower the signal
Summary of the method: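 Twenty-four hours after chemical dosing of transfected HepG2 cultures, reporter RNA was converted to cDNA, amplified, end-labelled with 6-FAM and resolved by capillary electrophoresis. Responses were fitted relative to DMSO.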

Compound | outcome | AC50
COc1cc(-c2nc(NC(=O)c3cc4cc(C)cc(C)c4n3CC(=O)O)sc2CCC2CCCCC2)c(OC)cc1Cl | inactive | 
CCCCCCCCCCCC(=O)OC |  | 59.6 µM (active)
COCCOCCOC | inactive | 
CCCCCCCCCCO | inactive | 
CCOC(=O)C(C)(C)Oc1ccc(Cl)cc1 | inactive | 
CC(CO)OC(C)CO (stereo not drawn) (tested in a mixture with another compound) | inactive | 
CCc1c(C(=O)NN2CCCCC2)nn(-c2ccc(Cl)cc2Cl)c1-c1ccc(Br)cc1 |  | 0.719 µM (active)
CNC(=O)[C@H]1O[C@@H](n2cnc3c(NCc4cc(Cl)ccc4OCc4cc(C)no4)ncnc32)[C@H](O)[C@@H]1N | inactive | 
C[Si]1(C)O[Si](C)(C)O[Si](C)(C)O[Si](C)(C)O1 | inactive | 
CCCCc1ccc2c(n1)[C@@H](c1ccc(OC)cc1C[C@H](C)C(=O)O)[C@H](C(=O)O)[C@H]2c1ccc2c(c1)OCO2 | inactive | 
O=C(O)CCCCC(=O)O | inactive | 
CCCCN(CCCC)CCCC | inactive | 
CN[C@H]1CC[C@@H](c2ccc(Cl)c(Cl)c2)c2ccc(S(N)(=O)=O)cc21 |  | 3.7 µM (active)
Cc1cc(=O)[nH]c(=S)[nH]1 | inactive | 
Cc1nc(-c2ccc3c(c2)CCN(CCC2CCC(NC(=O)/C=C/c4ccc(F)cc4)CC2)CC3)no1 (stereo not drawn) | inactive | 
Cc1ccc(Cl)cc1 | inactive | 
NC(=O)Cn1c(=O)cc(CCN2CCN(c3nccc4sccc34)CC2)c2ccc(F)cc21 |  | 18.4 µM (active)
Cc1ccccc1Cl | inactive | 
COc1cc(/C=C/C(=O)CC(=O)/C=C/c2ccc(O)c(OC)c2)ccc1O |  | 56.8 µM (active)
Nc1nc(N)c2nc(CNc3ccc(C(=O)N[C@@H](CCC(=O)O)C(=O)O)cc3)cnc2n1 | inactive | 
COc1cc(S(=O)(=O)O)c(C)cc1N=Nc1c(O)ccc2cc(S(=O)(=O)O)ccc12 | inactive | 
CN1CCN(Cc2cc(-c3ccc4[nH]c(=O)oc4c3)co2)[C@@H](c2ccc(F)cc2)C1 |  | 33 µM (active)
FC(F)(F)C(F)(F)C(F)(F)C(F)(F)C(F)(F)C(F)(F)CCI | inactive | 
Cc1nc(C)nc(N2C[C@@H](C)N(c3ccnc([C@@H](C)O)n3)[C@@H](C)C2)n1 | inactive | 
NS(=O)(=O)c1cc2c(cc1Cl)NCNS2(=O)=O | inactive | 
Cc1c(C(=O)O)c(O)cc2c1C(=O)c1c(O)c([C@@H]3O[C@H](CO)[C@@H](O)[C@H](O)[C@H]3O)c(O)c(O)c1C2=O | inactive | 
Cc1cc(NC(=O)C(=O)O)cc(C)c1Oc1ccc(O)c2c1CCC2 | inactive | 
O=C(O)Cc1ccccc1Nc1c(Cl)cccc1Cl | inactive | 
O=c1[nH]cc(F)c(=O)[nH]1 |  | 18.3 µM (active)

biological target: Signal transducer and activator of transcription 3 (Homo sapiens) (UniProt P40763); experiment: ATG_STAT3_CIS: Attagene CIS-FACTORIAL HepG2 Assay for human Signal Transducer and Activator of Transcription 3 (STAT3) (AID 2282963); details: HepG2, Attagene cis-factorial STAT3 reporter transcription; actives raise or lower the signal
Summary of the method: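 Endogenous STAT3-responsive cis-element activity was read in transiently transfected HepG2 cells after 24 h treatment. Reporter transcripts were quantified via RT-PCR and capillary electrophoresis, with DMSO as negative control and bidirectional curve fitting.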

Signal transducer and activator of transcription 3 (Homo sapiens), sequence (P40763 whole entry, looked up): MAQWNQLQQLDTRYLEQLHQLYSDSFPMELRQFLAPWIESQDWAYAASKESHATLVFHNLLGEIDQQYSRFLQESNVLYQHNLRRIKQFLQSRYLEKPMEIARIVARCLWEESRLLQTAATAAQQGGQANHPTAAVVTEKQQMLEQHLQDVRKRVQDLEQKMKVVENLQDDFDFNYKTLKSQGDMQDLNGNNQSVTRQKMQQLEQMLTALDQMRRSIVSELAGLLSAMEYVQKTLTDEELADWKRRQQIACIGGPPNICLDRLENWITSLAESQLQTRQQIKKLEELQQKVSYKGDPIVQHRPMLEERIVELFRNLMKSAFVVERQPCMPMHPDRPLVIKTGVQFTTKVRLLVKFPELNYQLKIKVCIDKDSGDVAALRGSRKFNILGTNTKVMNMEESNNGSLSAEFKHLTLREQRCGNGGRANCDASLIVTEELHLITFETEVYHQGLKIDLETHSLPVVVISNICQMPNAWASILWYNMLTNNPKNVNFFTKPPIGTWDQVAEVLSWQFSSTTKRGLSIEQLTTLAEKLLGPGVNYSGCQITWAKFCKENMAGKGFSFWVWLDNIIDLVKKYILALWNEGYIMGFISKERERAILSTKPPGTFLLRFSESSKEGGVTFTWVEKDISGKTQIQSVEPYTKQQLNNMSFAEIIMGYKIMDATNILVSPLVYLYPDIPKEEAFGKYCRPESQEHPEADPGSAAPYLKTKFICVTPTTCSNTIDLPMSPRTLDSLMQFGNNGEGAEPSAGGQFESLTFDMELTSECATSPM

Compound | outcome
COc1cc(-c2nc(NC(=O)c3cc4cc(C)cc(C)c4n3CC(=O)O)sc2CCC2CCCCC2)c(OC)cc1Cl | inactive
CCCCCCCCCCCC(=O)OC | inactive
COCCOCCOC | inactive
CCCCCCCCCCO | inactive
CCOC(=O)C(C)(C)Oc1ccc(Cl)cc1 | inactive
CC(CO)OC(C)CO (stereo not drawn) (tested in a mixture with another compound) | inactive
CCc1c(C(=O)NN2CCCCC2)nn(-c2ccc(Cl)cc2Cl)c1-c1ccc(Br)cc1 | inactive
CNC(=O)[C@H]1O[C@@H](n2cnc3c(NCc4cc(Cl)ccc4OCc4cc(C)no4)ncnc32)[C@H](O)[C@@H]1N | inactive
C[Si]1(C)O[Si](C)(C)O[Si](C)(C)O[Si](C)(C)O1 | inactive
CCCCc1ccc2c(n1)[C@@H](c1ccc(OC)cc1C[C@H](C)C(=O)O)[C@H](C(=O)O)[C@H]2c1ccc2c(c1)OCO2 | inactive
O=C(O)CCCCC(=O)O | inactive
CCCCN(CCCC)CCCC | inactive
CN[C@H]1CC[C@@H](c2ccc(Cl)c(Cl)c2)c2ccc(S(N)(=O)=O)cc21 | inactive
Cc1cc(=O)[nH]c(=S)[nH]1 | inactive
Cc1nc(-c2ccc3c(c2)CCN(CCC2CCC(NC(=O)/C=C/c4ccc(F)cc4)CC2)CC3)no1 (stereo not drawn) | inactive
Cc1ccc(Cl)cc1 | inactive
NC(=O)Cn1c(=O)cc(CCN2CCN(c3nccc4sccc34)CC2)c2ccc(F)cc21 | inactive
Cc1ccccc1Cl | inactive
COc1cc(/C=C/C(=O)CC(=O)/C=C/c2ccc(O)c(OC)c2)ccc1O | inactive
Nc1nc(N)c2nc(CNc3ccc(C(=O)N[C@@H](CCC(=O)O)C(=O)O)cc3)cnc2n1 | inactive
COc1cc(S(=O)(=O)O)c(C)cc1N=Nc1c(O)ccc2cc(S(=O)(=O)O)ccc12 | inactive
CN1CCN(Cc2cc(-c3ccc4[nH]c(=O)oc4c3)co2)[C@@H](c2ccc(F)cc2)C1 | inactive
FC(F)(F)C(F)(F)C(F)(F)C(F)(F)C(F)(F)C(F)(F)CCI | inactive
Cc1nc(C)nc(N2C[C@@H](C)N(c3ccnc([C@@H](C)O)n3)[C@@H](C)C2)n1 | inactive
NS(=O)(=O)c1cc2c(cc1Cl)NCNS2(=O)=O | inactive
Cc1c(C(=O)O)c(O)cc2c1C(=O)c1c(O)c([C@@H]3O[C@H](CO)[C@@H](O)[C@H](O)[C@H]3O)c(O)c(O)c1C2=O | inactive
Cc1cc(NC(=O)C(=O)O)cc(C)c1Oc1ccc(O)c2c1CCC2 | inactive
O=C(O)Cc1ccccc1Nc1c(Cl)cccc1Cl | inactive
O=c1[nH]cc(F)c(=O)[nH]1 | inactive

From PubChem BioAssay (EPA / NIEHS)
